The full ranking holds about 59,000 sequences; the median of the read-out is about -0.00055, and the lowest 2% start at about -2. Shown is part of a subset that was picked to be rich in the lowest values.
Assay: Identification of proteins required for the processing of the EWS-FLI1 nascent transcript;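 also: robust z of luciferase light less the median z of siRNAs with the same seed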
Conditions: TC32 Ewing sarcoma NR0B1-luc vs CMV-luc (EWS-FLI1 target promoter against control promoter), 48 h; screened at 20 nM (by protocol)
Outline: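 Readout: OneGlo luminescence, 48 h post-transfection, TC32-NR0B1-luc vs TC32-CMV-luc in parallel. siRNA 20 nM final, RNAiMax lipid, 600 cells/well; z-score-MAD transformed, then seed-adjusted.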

Row | Sequence | seed-corrected z-score
1 | UUGUUAAUCUGGUCAAUUG against GRM8 | 0.169
2 | AUCGAUUUUAAUGAACCGC against RPS4X | 1.4
3 | ACAGUUUCGAAGGCGAAUG against ABCB9 | -1.83
4 | AAUGUAGUAAAUGCAAGUU against C3orf79 | -0.0591
5 | UAGGAUCCAGGGUUAGUUU against RPL18 | -2.17
6 | UAGGUUGUGAAUGUGGUCG against FBXL8 | -3.1
7 | UAAGCUUUUAUUGUGAAUG against GRP | -2.97
8 | UGAAACACCAUUAAAACGG against TDG | 0.355
9 | UUUGCAUCCCUCGCACUUG against MT3 | 0.331
10 | UCUACAUCAAUAACAGAGG against C5orf28 | 0.545
11 | AAGGCUCUGACAACGAUUC against LMNB1 | -1.07
12 | UGAGGACAAAGAAUCUUCC against MRPS18B | 0.518
13 | AUUGUUCCCAUAGAGUUCC against BCL2L1 | 3.29
14 | UCCAGUUGUUCAAUCAUGG against CNTROB | -2.47
15 | ACAGUGGUGAGUUAUCUCA against CDC42 | -2.8
16 | UUCUUGAAAAGGCAACAGU against POC1A | 0.91
17 | UAGUGUAAUUGGUCUAACC against POGZ | 0.928
18 | GUCAGGUAGAAGACCACAC against MRGPRG | -2.24
19 | UAUGCAGUCUGGGUAACCC against C10orf11 | 0.746
20 | UUGACUAUAAGUGCGUCUC against KMT2E | -2.36
21 | ACAGCUAUUAAGAAGAAGU against PTGER3 | -0.312
22 | UGUUAUUGAAGAUGUCAGC against SLF2 | -2.1

Row | Sequence | seed-corrected z-score
23 | ACUGGUAUUUGACAAGUCC against SGOL2 | -0.0318
24 | AAAACUAUUGGUUUCUUCC against GCOM1 | -0.0313
25 | UUCUGAUGUAUGUUGAGCC against ZNF350 | -4.18
26 | UAAGCGAAUAGGAUGCGCU against YWHAEP5 | -1.53
27 | AAUGGUAUCAUUCACCUUG against RPS4X | 1.54
28 | UUUUCAGUCUCACUAGUUU against MIPEPP3 | 0.623
29 | CACGUGGCUAUUGUGGAAC against COX6A2 | -1.45
30 | AAACUGGUCAUCAUCCACC against SIKE1 | 0.42
31 | UACAUGGUAAUAACUUUUC against MARCKS | -0.217
32 | AAGCGGUUAACGAAAAGGC against SLC2A1 | 1.37
33 | UCUGUUCCAAGGCACUAUC against NFE4 | 0.0636
34 | UCCUGGAUACGCAACUUGA against C2orf68 | -0.63
35 | AUAGGUGCAAGGCUUGUGC against C1orf56 | -2.01
36 | UUCUCCGUUUCUGUUAUGC against SYCP2L | 0.199
37 | UAUAGAGCUGCCGUCUCCG against ESRP2 | -0.989
38 | UCUAAUACAAGGUUCAUAU against SNRPEP2 | -2.56
39 | UCAAUUCAGACUGUAAUGC against PTPDC1 | -0.0227
40 | UAUUACUCAGCAGCUUUGC against TIPIN | -0.378
41 | AAAGAUUGAGGUGGUAUGC against YTHDF3 | -2.48
42 | UCAGCGAACAUGUCCAGGG against CD2BP2 | 0.587
43 | UCUCCAACCAAUUGCCUCC against LOC200726 | -0.147
44 | UGCAAUAGCAGAGUAUUCC against UBE2Q1 | 0.662

Row | Sequence | seed-corrected z-score
45 | UUUAAUGUCCCAGUCCUCG against TMEM160 | 0.858
46 | AAAGCGACACUUAUCACCC against WRB | 0.538
47 | UUUUGUGCCUGUGCCCUUG against SBK1 | -0.47
48 | AAAUAUAUCUCUUGGAUCU against LRRC75A-AS1 | 0.788
49 | UAUCUAGUGCAGUAUAUCG against COPS2 | 0.174
50 | UCUGUCGAUAGUCUUCUCG against STIP1 | 0.345
51 | AUCGAAAUAAGUCAGAUAG against NAA25 | 0.893
52 | AUACUGGACACUCUUGCCG against RNF5 | -2.86
53 | UCAUGUAUUGCUGGGUGGG against LETMD1 | -2.04
54 | AAACUGGUUGGAGUUGUUG against ITGB2 | 0.512
55 | UGAUCGAAAUGAUUUACAC against CD180 | -0.034
56 | UGGUAUUCAAAAUAGUCGC against TLK1 | -0.673
57 | UCCACGAAUAGCAAUAUGC against KIDINS220 | -1.19
58 | UUGUCGUGAAAUGAAACUC against TTLL11 | -0.262
59 | AGACAUAACACUACGAGAC against GBA2 | 0.274
60 | UUGCUGAACGCGAUGAUCU against PRDX2 | 0.201
61 | UUCAUCACCAGCUCUUUCC against CLEC4F | -0.0692
62 | AUACGAUAAGCAGAGGAGG against GLT8D1 | -0.112
63 | UUCGGGAAAGUAGUCAUGA against NSFL1C | 0.0545
64 | AAAGUGAACAUCGGGUCCC against LILRA4 | -0.351
65 | UGAAAGCGCAGAUCUGUCU against HIST1H3G | -0.148
66 | UAACACUUUCAUUCCUGUC against FAM86B1 | -1.15

Row | Sequence | seed-corrected z-score
67 | UCUCUGUACCCAACUCCGC against ZNF212 | -0.31
68 | UUCCAUGUAAAACAAUUUC against PDE4D | 0.777
69 | UUGGUUGUCAUGAUCAGUG against PAPD7 | 0.333
70 | CUAUAGAUGAAGUAGGUGC against EDA | 1.41
71 | AACAGUUUCUGCAUUCUUC against PARG | -0.336
72 | UUUCAAUUUAGUUUGAUGA against LOC728147 | 0.0773
73 | UAAAUCUGCUUAUCUCUUC against TFAM | -0.445
74 | UUCGAGCUUUCUUAUGUCC against SLC12A6 | -0.303
75 | UACAUGAAAAGCAAGGCUG against OR6B3 | 0.504
76 | UCAUUGGAUUCCAAAAUCC against ADAM18 | 0.186
77 | AAAGACACCGUAGCUGAGG against MFNG | -0.181
78 | UCUGGUACUGUGAAGGGUC against TSPYL5 | 0.606
79 | AUCUGUAUUCUCACUAUAG against TTC23 | -1.15
80 | AUUCAUUCUUAUUAAGUGC against GPX5 | -0.0754
81 | AUGCUUAUAAUGACCACCA against SLC51B | -2.22
82 | UUUCCUGUAAAUCCCACAG against TSSC1 | 0.399
83 | UUUGGUGCAAAAACCGUGU against WTIP | -2
84 | AGACUUGCGAACAUGAUUC against CGGBP1 | 0.518
85 | UAAUCUCCUUCUUUAGGUC against CNOT3 | 1.42

— PubChem BioAssay AID1159506 (National Center for Advancing Translational Sciences (NCATS), 2015)
